Hits are enriched below; roughly 3.4% of the tested compounds scored in any of these assays.
TEAD-YAP block = TEAD-YAP interaction inhibition | HEK-TIYL cells, TEAD-Gal4/YAP UAS-luciferase luminescence | inhibition, % at 9.12 µM | 640,000 compounds, 1.4% hits | AID 1259422; in the data active means inhibition above about 32%;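 further: 0% = median of test compound wells and 100% = reference inhibitor wells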
FBW7 activator = human FBW7 E3 ligase activation, primary screen. Q969H0. AlphaScreen FBW7–phospho-cyclin E peptide binding, activator screen. normalized activity (activation), % at 26.1 µM. 650,000 compounds, 0.13% hits. AID 1259310; in the data active means normalized activity above about 1.9%;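 further: purified mutant Fbw7 with reduced substrate affinity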
MITF primary = human MITF inhibition, primary screen; O75030; AlphaScreen MITF homodimerization, bead proximity signal; inhibition, % at 2.6 µM; 650,000 compounds, 0.91% hits; AID 1259374; in the data active means inhibition above about 50%;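 further: 0% = vehicle wells with protein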
Target sequence (O75030 whole entry, looked up): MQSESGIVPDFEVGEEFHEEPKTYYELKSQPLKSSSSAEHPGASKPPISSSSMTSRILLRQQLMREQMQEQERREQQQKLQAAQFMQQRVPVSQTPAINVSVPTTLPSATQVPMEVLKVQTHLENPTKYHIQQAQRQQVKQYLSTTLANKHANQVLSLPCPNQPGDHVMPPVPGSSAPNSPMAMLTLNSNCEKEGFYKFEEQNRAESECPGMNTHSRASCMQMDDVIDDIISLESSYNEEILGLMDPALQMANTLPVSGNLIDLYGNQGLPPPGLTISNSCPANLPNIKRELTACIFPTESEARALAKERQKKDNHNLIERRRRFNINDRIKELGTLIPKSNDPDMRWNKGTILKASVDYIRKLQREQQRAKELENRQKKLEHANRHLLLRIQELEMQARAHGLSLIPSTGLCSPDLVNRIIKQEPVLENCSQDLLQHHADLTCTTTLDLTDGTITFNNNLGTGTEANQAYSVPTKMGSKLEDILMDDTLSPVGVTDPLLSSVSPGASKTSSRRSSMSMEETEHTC
GPR151 ag = human GPR151 activation. PathHunter beta-arrestin GPR151 cells, luminescence. activation, % at 11.2 µM. 650,000 compounds, 1% hits. AID 1508602; in the data active means activation above about 4.9%;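 further: 0% = median of compound wells and 100% = cells with positive control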
* marks the source's active call; other numbers are inactive results.

SMILES	TEAD-YAP block	FBW7 activator	MITF primary	GPR151 ag
CCCNC(=O)c1ccc2nc(N3CCN(Cc4ccc5c(c4)OCO5)CC3)sc2c1	-2	0	13	-1
Cc1cc(S(=O)(=O)NCc2ccsc2)ccc1F	-1	1	4	3
COCCCNC(=O)CSc1nc2nc(C)c(Cc3ccccc3C)c(C)n2n1	12	0	-3	0
CCCNC(=O)c1ccc(S(=O)(=O)c2ccc(OC)cc2)c([N+](=O)[O-])c1	36*	0	-6	0
CCNc1ncc(C)c(NCCCN2CCCC2=O)n1	4	0	3	-2
COc1ccc2c(c1)c1n[nH]c(=S)nc1n2C	-1	0	4	4
O=C(c1ccc(-n2cccc2)cc1)N1CCN(Cc2csc(-c3ccccc3)n2)CC1	60*	-1	42	0
Cc1n[nH]c(=O)nc1N/N=C/c1ccc(N(C)C)cc1	55*	0	10	-7
Nc1nnc(CC(=O)N/N=C\c2ccc(O)c(O)c2)s1	4	0	52*	1
COc1ccc(/C=C(/C#N)c2nc(C3CC3)cs2)cc1OC	-35	1	3	1
CC(C)n1cnc2c(NC3CC3)nc(Nc3cnccn3)nc21	38*	0	8	2
CC(C)(C)c1ccc(OCC(=O)O/N=C(\N)c2ccncc2)c(Br)c1	-50	0	-8	0
Fc1ccccc1-c1cnn2c(NCCc3ccccn3)ccnc12	72*	0	-14	-3
COCCNCCOCCOc1ccc(C(C)(C)C)cc1C	-5	0	26	-2
COc1cc(/C=C2\N=C(c3ccco3)OC2=O)cc(I)c1OC(C)=O	4	0	1	-1
c1ccc(OCCNc2nc(Nc3ccccn3)nc3c2ncn3-c2ccsc2)cc1	11	0	3	0
Cc1ccc(CCNC2CCN(c3ccc(C(=O)N4CCCC(O)C4)cc3)CC2)cc1 (configuration not stated)	-8	0	-5	-1
Oc1c(C(Nc2ccc(F)cc2)c2ccncc2)ccc2cccnc12 (configuration not stated)	-3	-2	61*	-1
COc1ccc(C(=O)Nc2cc(C(N)=O)ccc2OC)cc1	1	0	-9	0
Cc1ccc(C(=O)/C=C/Nc2ccccc2O)cc1	4	0	-31	-2
CCc1ccccc1NC1C=CS(=O)(=O)C1 (configuration not stated)	34*	0	14	1
Cc1cc(C)c(NC(=O)c2ccccc2C(=O)O)c(C)c1	-7	0	3	0
COCCn1c(C)cc(C(=O)COC(=O)c2cccc(O)c2)c1C	62*	0	-6	-11
Cn1ncc2c(N3CCOCC3)nc(N3CCOCC3)nc21	3	0	9	1
C(=C\c1ccc2c(c1)OCCO2)/c1ccc2c(c1)OCCO2	97*	1	19	-10
SMILES	TEAD-YAP block	FBW7 activator	MITF primary	GPR151 ag
Cc1cc(C)c(S(=O)(=O)Nc2cc(Br)c3oc4c(c3c2)C(=O)CCC4)c(C)c1	4	0	9	0
Cc1cc(NCc2cccc(C(F)(F)F)c2)nc(Oc2ccccc2)n1	67*	1	18	2
O=C(c1ccc2ccccc2c1)N1CCN(c2ccccn2)CC1	-1	0	-1	2
Cc1cc(C=C2C(=O)NC(=S)NC2=O)c(C)n1-c1cccc(C(=O)O)c1	-1	0	78*	2
Cc1cc(C)nc(N/N=C/c2cc(Br)cc(Br)c2O)n1	13	-1	50	-2
COc1cccc(CSc2nncn3c2cc2occc23)c1	-2	0	14	-1
CN1CCC(NCc2cccc(Br)c2)CC1	0	1	-12	0
COc1ccc2c(c1)CC(c1nc3cc(-c4cn[nH]c4C)ccc3c(=O)[nH]1)CO2 (configuration not stated)	40*	0	10	1
CNC(=O)c1ccccc1Nc1cc(NC(=O)Cc2ccc(OC)cc2)ncc1C#N	40*	0	-10	0
O=C1CCCC2=C1C(c1ccc(Cl)c(Cl)c1)Nc1ccc(C(=O)c3ccccc3)cc1N2 (configuration not stated)	50*	0	4	0
CCOc1ccc(S(=O)(=O)Nc2cc3c4c(oc3c3ccccc23)CCCC4)cc1	49*	0	-9	-1
O=C(/C=C/c1ccc(Br)o1)Nc1ccccc1Cl	-45	0	-14	2
CC[n+]1c(/C=C(/C)OC)sc2ccccc21	33*	0	3	-1
O=S(=O)(c1ccccc1)N1CCC(O)(CSc2ccc(Cl)cc2)CC1	39*	0	5	0
N=C1c2ccccc2C(=O)C1c1ccccc1 (configuration not stated)	-33	0	65*	0
c1ccc(-n2cnc3c(NC4CC4)nc(N4CCOCC4)nc32)cc1	52*	0	-1	1
CC(=O)Oc1ccc(C2Nc3c(C(=O)O)cccc3C3C=CCC32)cc1 (configuration not stated)	10	-1	66*	0
CN1CCN(C(c2ccccn2)c2ccc3cccnc3c2O)CC1 (configuration not stated)	15	0	90*	0
O=S(=O)(NN=C1CCCCC1)c1ccccc1	-5	0	-5	-2
COCCNc1ccnc2c(-c3ccc4c(c3)OCO4)cnn12	51*	0	10	-2
Cc1cc(C(=O)CSc2nnc(N)s2)c(C)n1Cc1cccs1	58*	0	13	-2
CC(=O)N(/N=C1\Sc2ccccc2C1=O)c1ccc(Br)cc1	-12	0	27	0
Cc1sc(NC(=O)c2cnccn2)nc1-c1ccc2c(c1)CCN2C(=O)C1CCCCC1	0	0	7	1
Cc1cc(C=C2C(=O)NC(=O)NC2=O)c(C)n1-c1ccc(C(=O)O)c(Cl)c1	6	0	54*	0
COc1cccc(NC(=O)N2CCC3(CC2)NCCc2c3[nH]c3ccc(Cl)cc23)c1	48*	0	15	0
c1ccc(CCNc2ccc3ncc(-c4cccs4)n3n2)nc1	80*	0	-4	0
Cc1sc(NC(=O)c2ccncc2)nc1-c1ccc(Cl)cc1	-8	0	13	-1
O=C(Nc1cccc(F)c1)Nc1ccnn1C1CCN(Cc2nccs2)CC1	13	0	1	-1

Screening data (PubChem BioAssay)
